Screening results deposited in PubChem BioAssay by several laboratories.
Only some compounds are listed: those with a hit (about 2.8% of all), similar ones and a draw of the others.
HIF-2a block – blocks HIF-2a reporter activity; 786-0 RCC cells HIF-2a reporter, luciferase luminescence, overnight; inhibition, % at 18.8 µM; 360,000 compounds, 0.72% hits; AID 624352;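 active = inhibition of the luminescence signal of 40% or more relative to plate controls, in a single-dose primary screen at 18.75 µM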
KKLEB cytotox – counter-screen for CF NF-kB inhibitors: cytotoxicity | activity change (cytotoxicity), % at 5 µM | 360,000 compounds, 0.36% hits | KKLEB CF airway cells viability, ATPlite luminescence, overnight; hits give low values; cells stimulated with P. aeruginosa culture filtrate;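 active = corrected activity change at or below -50% at 5 µM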
Beta2AR agonist – agonists of human beta-2 adrenergic receptor inducing internalization; Am2.2-beta2AR cells, FAP receptor internalization, flow cytometry; response, % (no concentration beside the values); 340,000 compounds, 0.43% hits; AID 504454;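 active = response above a set limit, near 3 SD of response in nonfluorescent compounds, cut at about 42% in these data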
Target sequence (P07550 whole entry, looked up): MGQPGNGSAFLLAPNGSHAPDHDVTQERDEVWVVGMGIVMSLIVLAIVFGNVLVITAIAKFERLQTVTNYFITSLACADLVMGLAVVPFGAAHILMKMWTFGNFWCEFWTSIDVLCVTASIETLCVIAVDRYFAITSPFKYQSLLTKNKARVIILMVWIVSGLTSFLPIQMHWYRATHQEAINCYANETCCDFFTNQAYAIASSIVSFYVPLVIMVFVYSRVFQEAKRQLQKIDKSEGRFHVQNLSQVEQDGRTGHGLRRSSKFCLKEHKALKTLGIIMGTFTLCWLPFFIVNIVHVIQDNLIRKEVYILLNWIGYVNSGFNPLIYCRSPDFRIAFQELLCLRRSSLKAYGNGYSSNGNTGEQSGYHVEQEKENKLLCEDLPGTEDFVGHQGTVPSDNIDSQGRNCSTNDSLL
CF NFkB block – cystic fibrosis NF-kB activation inhibition; KKLEB NF-kB-GFP reporter, PAF-induced, GFP fluorescence overnight; inhibition, % at 5 µM; 360,000 compounds, 0.86% hits;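 active = at least 50% inhibition at 5 µM, scaled per plate between neutral and stimulator controls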;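 note: PAF is a Pseudomonas aeruginosa culture filtrate used as stimulus; plate controls were PAF-stimulated DMSO wells for no effect and unstimulated DMSO wells for full effect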
Peg3 promoter – Peg3 promoter activity inhibition | HeLa PEG-Prom luciferase reporter, luminescence, overnight | inhibition, % at 20 µM | 360,000 compounds, 1.7% hits | AID 588405;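 active = inhibition of at least 50% at 20 µM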
TRPM1 prom inh – reduces MITF-dependent TRPM1 promoter luciferase signal; SK-MEL-5 TRPM1 promoter luciferase, 24 h; 330,000 compounds, 0.83% hits; inhibition, % at 12.5 µM; AID 488899;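 active = mean inhibition across replicates of 60% or more, whatever share of single replicates reaches that level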
Mdm2 MdmX conf – Mdm2/MdmX (human) interaction inhibition, confirmed; shares compounds with HIF-2a block; SaOS-2 split-luciferase Mdm2/MdmX complementation, luminescence; inhibition, % at 8 µM; 740 compounds, 99% hits; AID 504601;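 active = mean inhibition of the luminescence signal across two replicates at or above 26 percent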
HIF-2a conf – confirmation of HIF-2a inhibitors | shares compounds with HIF-2a block | 1,800 compounds, 56% hits | AID 651580 | inhibition, % at 18.8 µM | 786-0 RCC cells, HIF-2a luciferase reporter luminescence, overnight;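 active = mean inhibition across four replicates of at least 40 percent at the single tested concentration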
HIF-1a counter – inhibits HIF-1a reporter, a counter-screen for HIF-2a inhibitors; shares compounds with HIF-2a block; MiaPaCa-2 HIF-1a luciferase reporter, desferoxamine, overnight; inhibition, % at 18.8 µM; 1,800 compounds, 72% hits; AID 651589;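 active = mean inhibition of the reporter signal across four replicates at the single tested dose of 50% or more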
* marks the source's active call; other numbers are inactive results; ! = a repeat was not active.

Results for COC(=O)c1cc2nc(-c3ccc(OC)c(OC)c3)cc(C(F)(F)F)n2n1 ?
HIF-2a block: 13; KKLEB cytotox: -2; Beta2AR agonist: -2; CF NFkB block: 12; Peg3 promoter: 8; TRPM1 prom inh: -6

What do the screens show for `c1ccc(-c2c(-c3ccccc3)n(Cc3ccco3)c3ncnc(NCCCn4ccnc4)c23)cc1`?
HIF-2a block: 49*; KKLEB cytotox: -6; Beta2AR agonist: 1; CF NFkB block: 22; Peg3 promoter: 37; TRPM1 prom inh: 6; HIF-2a conf: 34; HIF-1a counter: 101*

Results for O[C@@H]1[C@@H](O)C=C2CCN3Cc4cc5c(cc4[C@H]1C23)OCO5 (stereo partly drawn) ?
HIF-2a block: 51*; KKLEB cytotox: 32; Beta2AR agonist: 61*; CF NFkB block: 57*; Peg3 promoter: 63*; TRPM1 prom inh: 63*; HIF-2a conf: 40*; HIF-1a counter: 103*

What do the screens show for `CC(=O)n1cc(N(C(=O)CCl)c2ccc(Cl)cc2)c2ccccc21`?
HIF-2a block: 83*; KKLEB cytotox: -94*; Beta2AR agonist: 46*; CF NFkB block: 98*; Peg3 promoter: 108*; HIF-2a conf: 98*; HIF-1a counter: 108*

How did Cc1cccc(C)c1NC(=O)C1(C)CN(S(C)(=O)=O)CC(=O)N1CCOc1ccccc1 (stereo not drawn) do in these assays?
HIF-2a block: 9

What do the screens show for `Cc1sc(NC(=O)c2ccco2)c(C(c2cccnc2)N2CCC(C)CC2)c1C` (stereo not drawn)?
HIF-2a block: 24; KKLEB cytotox: -7; Beta2AR agonist: 6; CF NFkB block: 14; Peg3 promoter: 15; TRPM1 prom inh: 21

What do the screens show for `Cc1cccc(C)c1-n1nnnc1C1(C)CCC(=O)N1c1ccc(N2CCOCC2)cc1` (stereo not drawn)?
HIF-2a block: 1

Results for Cn1c(/C=C/c2ccc(Cl)cc2Cl)c([N+](=O)[O-])c(=O)n(C)c1=O ?
HIF-2a block: 69*; KKLEB cytotox: 22; Beta2AR agonist: 9; CF NFkB block: 32; Peg3 promoter: 103*; HIF-2a conf: 41*; HIF-1a counter: 106*

How did CCc1nc(SCC(=O)N2c3ccccc3CC2C)c2c(C)c(C)sc2n1 (stereo not drawn) do in these assays?
HIF-2a block: 15; KKLEB cytotox: 7; Beta2AR agonist: -3; CF NFkB block: -9; Peg3 promoter: 6; TRPM1 prom inh: 8; Mdm2 MdmX conf: 101*

Results for COc1cc(/C=C2/SC(=S)N(Cc3ccccc3)C2=O)cc(Cl)c1O ?
HIF-2a block: -8; KKLEB cytotox: -5; Beta2AR agonist: inactive; CF NFkB block: -204; Peg3 promoter: 48; TRPM1 prom inh: 2

Results for O=C(COC(=O)/C=C/c1ccc(Cl)c(Cl)c1)NC1CCCC1 ?
HIF-2a block: 6; KKLEB cytotox: -5; Beta2AR agonist: -2; CF NFkB block: -35; Peg3 promoter: 14; TRPM1 prom inh: -1

What do the screens show for `COc1ccc(-c2csc(C(C)(O)c3ccc(F)c(F)c3)n2)cc1OC` (stereo not drawn)?
HIF-2a block: -43; KKLEB cytotox: -8; CF NFkB block: 0; Peg3 promoter: -6

What do the screens show for `COC(=O)COc1ccc(/C=N/NC(=O)CN(c2ccccc2OC)S(=O)(=O)c2ccccc2)cc1`?
HIF-2a block: 57*; KKLEB cytotox: 0; Beta2AR agonist: 24; CF NFkB block: 20; Peg3 promoter: 18; TRPM1 prom inh: 8; HIF-2a conf: 74*; HIF-1a counter: 57*

Results for COc1ccc(/C=N/Nc2ccc(C(=O)O)cc2)c(OC)c1OC ?
HIF-2a block: -159; KKLEB cytotox: -4; Beta2AR agonist: 17; CF NFkB block: 0; Peg3 promoter: -158; TRPM1 prom inh: -108

Results for O=C(CSc1c2c(nc3cc(Cl)ccc13)CCCC2)NCCN1CCOCC1 ?
HIF-2a block: 8; KKLEB cytotox: 18; Beta2AR agonist: -13; CF NFkB block: 3; Peg3 promoter: 5; TRPM1 prom inh: 10

Results for Cc1ccc(C2=NN(C(=O)CCl)C(c3cccs3)C2)o1 (stereo not drawn) ?
HIF-2a block: 84*; KKLEB cytotox: -21; Beta2AR agonist: -3; CF NFkB block: 46; Peg3 promoter: 60*; TRPM1 prom inh: 73*; Mdm2 MdmX conf: 101*; HIF-2a conf: 2; HIF-1a counter: 51*

How did COc1cc(CNC2CCCC2)cc(Cl)c1OCc1ccccc1Cl do in these assays?
HIF-2a block: 82*; KKLEB cytotox: -23; Beta2AR agonist: 24; CF NFkB block: 11; Peg3 promoter: 94*; TRPM1 prom inh: 82*; HIF-2a conf: 7; HIF-1a counter: 107*

What do the screens show for `O=C(Nc1ccc(C(=O)NCc2ccc(F)cc2)cc1)C1=CSCCO1`?
HIF-2a block: -82; KKLEB cytotox: 1; Beta2AR agonist: -9; CF NFkB block: 5; Peg3 promoter: -138; TRPM1 prom inh: -48

What do the screens show for `O=C(Cn1ncc(Cl)c(Cl)c1=O)NCC1CCCCC1`?
HIF-2a block: 97*; KKLEB cytotox: -73*; Beta2AR agonist: 60*; CF NFkB block: 95*; Peg3 promoter: 108*; TRPM1 prom inh: 92*; HIF-2a conf: 91*; HIF-1a counter: 105*

What do the screens show for `CCC(C)NC(=O)c1ccc2c(Cl)c3c(nc2c1)CCC3` (stereo not drawn)?
HIF-2a block: -331; KKLEB cytotox: -11; Beta2AR agonist: -4; CF NFkB block: 4; Peg3 promoter: -242; TRPM1 prom inh: -53

What do the screens show for `CCOC(=O)c1c(NC(=O)Cc2ccccc2)sc2c1CC(C)(C)NC2(C)C`?
HIF-2a block: 1; KKLEB cytotox: -22; Beta2AR agonist: 5; CF NFkB block: 10; Peg3 promoter: 21; TRPM1 prom inh: -3

Results for CC(C)C[C@@H](CN1CCC[C@@H]1CN1C(=O)C(=O)NC[C@@H]1Cc1ccccc1)N1C[C@H](Cc2ccccc2)N(CC2CCCCCC2)C(=O)C1=O ?
HIF-2a block: 80*; KKLEB cytotox: 10; Beta2AR agonist: 22; CF NFkB block: 0; Peg3 promoter: 55*; TRPM1 prom inh: 7; HIF-2a conf: 8; HIF-1a counter: 105*

What do the screens show for `COCCN(C(=O)CCl)C(C(=O)NC1CCCCC1)c1ccccc1C` (stereo not drawn)?
HIF-2a block: 66*; KKLEB cytotox: -21; Beta2AR agonist: 3; CF NFkB block: 33; Peg3 promoter: 60*; TRPM1 prom inh: 78*; HIF-2a conf: 23; HIF-1a counter: 91*
